We go through 40 molecules from PubChem BioAssay (Tox21).

Each structure is given as a SMILES string. Unmarked numbers belong to inactive results. Active and inactive are the calls of the source. Calls follow the shape of the full dose curve.
% is scaled to controls: 0 for no effect and ±100 for the full control effect.

This experiment in a line: G protein-coupled receptor (GPCR) small molecule agonists, calcium flux assay: HEK293 wild type cell line counter screen (AID 1920065). Conditions: HEK293 WT calcium flux, fluorescence, agonist mode; series mostly up to 57.6 µM; activation: at the top concentration. An excerpt:
U.S. Tox21 Program National Center for Advancing Translational Sciences [NCATS] Division of Preclinical Innovation [DPI] U.S. Environmental Protection Agency [EPA] National Institutes of Environmental Health Sciences [NIEHS] National Toxicology Program [NTP] U.S. Food and Drug Administration [FDA] Assay overview: The increased intracellular calcium release that occurred upon G protein-coupled receptor (GPCR) activation led to the frequent use of calcium flux assays to detect GPCR activation. For the purpose of studying and screening compounds that may activate GPCR, receptor-overexpressing models were typically generated using Hek293 wild-type (WT) cells. In order to eliminate the compounds that may have induced calcium release for non-specific activation, a counter-assay utilizing calcium flux on Hek293 WT cells was performed. The data were formulated in order to serve as a control for any calcium flux detection utilizing Hek293 cells with either GPCR overexpression or gene modification. The procurement of Hek293 WT cells from ATCC. Fluorescence intensity can be utilized to determine the activation of the compound in a calcium flux assay. As a counter control, this cell line was utilized to screen the Tox21 10K compound library.
Assay Protocol Summary: Hek293 cells were dispensed at 1500cells/4uL/well in 1536-well black wall/clear bottom plates using a multidrop dispenser. After the assay plates were incubated at a 37 C/5% CO2 incubator for 18 hours, 4 uL of Calcium Dye Solution was added to each well. The plates were incubated at 37 C for 1 hour. For agonist mode, 23 nL of compounds dissolved in DMSO, positive control (ATP) or DMSO only was transferred to the assay plate by a pin tool station. The fluorescence intensity in the plates was measured using FDSS 7000EX kinetic plate reader with a filter set of Ex/Em=480/540 for 3 min at 1 sec intervals. Each test compound was measured at 15 concentrations and in triplicates.
A general note: A change in cytosolic calcium serves as a functional read-out for many receptors and channels.
As to `O=C(O)CNC(=O)CNC(=O)CNC(=O)CSC(=O)c1ccccc1`, the “activation” value is -0.207% [at 26.5 µM].
Same read-out and setting: for `C[C@@H](O)C(=O)O` the value was -0.0117%.
On the same count and under the same terms, for `CC(=O)OC(C(=O)c1ccccc1)c1ccccc1` (stereo not given) the value was -4.03%.
Still for that read-out and setting: for `Nc1nc(N)c2nc(CNc3ccc(C(=O)N[C@@H](CCC(=O)O)C(=O)O)cc3)cnc2n1` the value was 0.0296%; for `Cc1ccccc1N=C(N)Nc1ccccc1C`, 2.06%.
On to `CCOC(=O)c1ccccc1C(=C1C=C(Br)C(=O)C(Br)=C1)c1cc(Br)c(O)c(Br)c1`, for which the “activation” value is 0.227% [at 26.5 µM].
Take `O=C1N=C(O)CN1/N=C/c1ccc(-c2ccc([N+](=O)[O-])cc2)o1`: the Potency result is “inactive”.
For `COc1nc(N)nc2c1ncn2[C@@H]1O[C@H](CO)[C@@H](O)[C@@H]1O`, the “activation” value is 2.82% [at 26.5 µM].
Still for that read-out and setting: for `ClC(Cl)Cl` the value was -0.28%.
On to `O=C1CC[C@@H](C(=O)O)N1`, for which the “activation” value is -0.154% [at 26.5 µM].
With `CC(=O)c1ccc2c(c1)Cc1ccccc1-2`, the “activation” value was -2.65%.
On the same count and under the same terms, for `CC(=O)c1ccc2c(c1)N(CCCN1CCC(CCO)CC1)c1ccccc1S2` the value was -0.893% [at 26.5 µM]; for `COC(C)(C)CC(C)=O`, -0.0332%.
Still for that read-out and setting: for `O=C(OCCOCCOCCOC(=O)c1ccccc1)c1ccccc1` the value was -1.13%; for `CCCCCCCCC(CCCCCC)C(=O)O` (stereo not given), 2.11%; for `N=C(N)N1CCc2ccccc2C1`, -0.314% [at 5.23 µM].
On the same count and under the same terms, as for `C=CCN(CC=C)CC=C`, the figure is -0.151%; as for `Nc1nc(F)nc2c1ncn2[C@@H]1O[C@H](CO)[C@@H](O)[C@@H]1O`, 0.168% [at 26.5 µM].
`c1ccc2c(c1)-c1ccc3ccc4cccc5cc-2c1c3c45`: the “activation” value was 0.896% [at 26.5 µM].
Same read-out and setting: as for `O=S(=O)(O)SSS(=O)(=O)O`, the figure is 0.456%; as for `CCC(C(=O)NC(=O)NC(C)=O)c1ccccc1` (stereo not given), 0.146% [at 26.5 µM]; as for `NC(=S)NC(N)=S`, -1.53%.
Still for that read-out and setting: as for `O=C(Cl)c1c(Cl)cccc1Cl`, the figure is 0.117%; as for `CCCCCCCCNC`, -0.207%.
In the case of `CN(C)CCCN1c2ccccc2CCc2ccccc21`, the Potency result was “inactive”.
As to `CCC(C)C(C)=O` (stereo not given), the “activation” value is -0.418%.
As for `Cc1ccccc1N=C(N)N=C(N)N`, the “activation” value is 0.0625%.
Still for that read-out and setting: as for `O=C(Nc1ccc2c(c1)Cc1ccccc1-2)C(F)(F)F`, the figure is -0.263%; as for `O=C(O)Cc1ccc(OCCNC[C@H](O)c2ccccc2)cc1`, 0.0522% [at 26.5 µM].
Take `CCN(Cc1ccncc1)C(=O)C(CO)c1ccccc1` (stereo not given): the “activation” value was -0.315% [at 26.5 µM].
Same read-out and setting: as for `CC(C)(C(=O)O)c1ccc(C(O)CCCN2CCC(C(O)(c3ccccc3)c3ccccc3)CC2)cc1` (stereo not given), the figure is -1.33% [at 26.5 µM].
Still for that read-out and setting: as for `CC(C)COC(=O)C(C)C`, the figure is -0.0241%; as for `O=C1c2ccccc2C(=O)c2c(O)c(O)cc(O)c21`, 3.99%.
Same read-out and setting: as for `CCC(Cl)C(Cl)C(Cl)CC(Cl)C(Cl)C(C)Cl` (stereo not given), the figure is 0.558%; as for `CN(C)CCN(C)CCO`, -1.03%.
In the case of `CC(=O)SCC(CC(=O)c1ccc(C)cc1)C(=O)O` (stereo not given), the “activation” value was -0.23% [at 26.5 µM].
On the same count and under the same terms, as for `OC(CCN1CCCCC1)(c1ccccc1)C1CCCCC1` (stereo not given), the figure is 1.99% [at 26.5 µM].
Same read-out and setting: as for `CCN(Cc1cccc(S(=O)(=O)O)c1)c1ccc(C(=C2C=CC(=[N+](CC)Cc3cccc(S(=O)(=O)O)c3)C=C2)c2ccc(O)cc2S(=O)(=O)[O-])cc1`, the figure is 0.294% [at 26.5 µM]; as for `C=C[Si](OC)(OC)OC`, -0.0349%.
Still for that read-out and setting: as for `CCCCC(CC)COC(=O)c1ccccc1C(=O)O` (stereo not given), the figure is 9.87%.
